Where “and” joins values, the source holds several entries; their conditions need not be identical. Identical values can stand only once. Results filed as inconclusive are left out. Where a structure was tested more than once in an assay, its records may differ in their call. Calls of active or inactive are those of the source.

A short description of one assay: qHTS assay for small molecule agonists of the antioxidant response element (ARE) signaling pathway (AID 651741; active = well fitted activation curve with a large enough effect in the signal ratio; the % refers to the signal ratio; note: potency is the fitted concentration of half-maximal effect; for activation: % of control where 0% means no effect). The settings on record: HepG2 ARE-bla reporter, beta-lactamase FRET ratio, 16 h; series mostly up to 96 µM. Summed up:
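HepG2 ARE-bla cells plated at 2,000 cells/well and incubated 5 h at 37 C/5% CO2 received 23 nL compound in DMSO. After 16 h at 37 C, LiveBLAzer B/G FRET substrate was applied for 2 h at room temperature and fluorescence read.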
(Quantitative high-throughput screening tests each substance at several concentrations.)
For the molecule `COc1nn(CSP(=S)(OC)OC)c(=O)s1`, the Potency entry is “inactive”.

On to `Nc1ccc(Cl)cc1N`, for which the Potency was 4.22 µM (active) and 27.3 µM (active).

With `CCCN(CCC)c1c([N+](=O)[O-])cc(S(N)(=O)=O)cc1[N+](=O)[O-]`, the Potency is 61.1 µM (active).

For the molecule `O=[N+]([O-])c1c2ccccc2cc2ccccc12`, the Potency was 53.1 µM (active).

As for `CS(=O)(=O)c1ccc(C(=O)C2C(=O)CCCC2=O)c([N+](=O)[O-])c1`, the Potency was 54.5 µM (active).

For `CC(C)(O)C(=O)Nc1ccc([N+](=O)[O-])c(C(F)(F)F)c1`, the Potency was 66.8 µM (active).

Consider `Nc1ccc([N+](=O)[O-])cc1O`, for which the Potency is 13.3 µM (active) and 15.4 µM (active).

As for `O=[N+]([O-])c1cc([N+](=O)[O-])c2ccccc2c1`, the Potency is 5.96 µM (active).

As for `CCCCOC(=O)c1ccccc1C(=O)OCc1ccccc1`, the Potency result is “inactive”.

For the molecule `Nc1cccc2c(N)cccc12`, the Potency is 27.3 µM (active).

As to `CN(C)NC(=O)CCC(=O)O`, the Potency result was “inactive”.

With `O=C(O)COc1ccccc1`, the Potency entry is “inactive”.

Take `COC(C)(C)CCCC(C)C/C=C/C(C)=C/C(=O)OC(C)C` (centres undefined): the Potency was 48.6 µM (active) and 66.8 µM (active).

For the molecule `CC(=O)[O][Hg][c]1ccccc1`, the Potency was 47.3 µM (active).

Take `COCCOCCO`: the Potency result is “inactive”.

As for `O=S(=O)(O)C(F)(F)C(F)(F)C(F)(F)C(F)(F)F`, the Potency is 30.6 µM (active) and inactive.

As to `COc1ccc(C(c2ccc(OC)cc2)C(Cl)(Cl)Cl)cc1`, the Potency is 33.5 µM (active) and 61.1 µM (active).

On to `CC(C)(c1ccc(O)cc1)c1ccc(O)cc1`, for which the Potency was 42.2 µM (active) and 47.3 µM (active) and 30.6 µM (active).

Consider `O=C(O)c1cc(Oc2ccc(C(F)(F)F)cc2Cl)ccc1[N+](=O)[O-]`, for which the Potency result was “inactive”.

A further assay in a line: qHTS assay for small molecule activators of the p53 signaling pathway (AID 651743; active = well fitted activation curve with a large enough effect in the signal ratio, not every such curve was filed as active; the % refers to the signal ratio; note: % of control where 0% means no effect). The settings on record: HCT-116 p53RE-bla, beta-lactamase FRET ratio, 16 h; activation: stronger effect = higher value. In outline:
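HCT-116 p53RE-bla, 4,000 cells/well; 5 h settle; cpd/DMSO 16 h, 37 C; LiveBLAzer B/G 2 h RT; fluorescence intensity.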
Regarding `CC(C)Oc1cccc(NC(=O)c2ccccc2C(F)(F)F)c1`, the activation is -2.47% (inactive).

For the molecule `Clc1cnc(Oc2ccc(Oc3ncc(Cl)cc3Cl)cc2)c(Cl)c1`, the activation is -0.174% (inactive).

As for `OCCCBr`, the activation is 1.31% (inactive).

Take `COc1nn(CSP(=S)(OC)OC)c(=O)s1`: the activation is 0.0507% (inactive).

On to `Nc1ccc(Cl)cc1N`, for which the activation was 1.69% (inactive) and 0.406% (inactive).

As to `C=CCC1=C(C)C(OC(=O)C2C(C=C(C)C)C2(C)C)CC1=O` (centres undefined), the activation was 1.22% (inactive).

For the molecule `Nc1ccc(Cl)cc1`, the activation was -2.94% (inactive).

On to `O=[N+]([O-])c1c2ccccc2cc2ccccc12`, for which the activation was 4.5% (inactive).

With `Cc1cc(O)ccc1Cl`, the activation was -0.548% (inactive).

In the case of `CS(=O)(=O)c1ccc(C(=O)C2C(=O)CCCC2=O)c([N+](=O)[O-])c1`, the activation was -1.94% (inactive).

For the molecule `CC(C)(O)C(=O)Nc1ccc([N+](=O)[O-])c(C(F)(F)F)c1`, the activation was 4.44% (inactive).

As for `CCO/N=C(\CC)C1=C(O)CC(c2c(C)cc(C)cc2C)CC1=O` (centres undefined), the activation is 0.237% (inactive).

As to `Nc1ccc([N+](=O)[O-])cc1`, the activation was 0.0042% (inactive).

On to `O=[N+]([O-])c1cc([N+](=O)[O-])c2ccccc2c1`, for which the activation was -0.898% (inactive).

Consider `O=C(Nc1ccccc1-c1ccc(Cl)cc1)c1cccnc1Cl`, for which the activation was -6.13% (inactive).

In the case of `CCCCOC(=O)c1ccccc1C(=O)OCc1ccccc1`, the activation was 1.28% (inactive) and 1.63% (inactive).

Regarding `c1cc2ccc3cccc4ccc(c1)c2c34`, the activation is 4.51% (inactive) and 2.05% (inactive).

As to `CN(C)NC(=O)CCC(=O)O`, the activation was 0.825% (inactive) and -3.72% (inactive).

Turning to `CCCCCCCCc1ccc(O)cc1`, the activation is 0.0262% (inactive) and -2.23% (inactive).

Take `O=C(O)COc1ccccc1`: the activation was -8.89% (inactive).

In the case of `COC(C)(C)CCCC(C)C/C=C/C(C)=C/C(=O)OC(C)C` (centres undefined), the activation was -4.75% (inactive) and -1.61% (inactive).

As for `O=S(=O)(O)C(F)(F)C(F)(F)C(F)(F)C(F)(F)F`, the activation was -0.542% (inactive) and -4.63% (inactive).

For the molecule `O=[N+]([O-])c1c(Cl)c(Cl)cc(Cl)c1Cl`, the activation is -1.29% (inactive).

`CCCCC(CC)COC(=O)c1ccccc1C(=O)OCC(CC)CCCC` (centres undefined): the activation is -3.4% (inactive) and 2.22% (inactive).

On to `COc1ccc(C(c2ccc(OC)cc2)C(Cl)(Cl)Cl)cc1`, for which the activation was 2.38% (inactive) and 0.818% (inactive).

In the case of `O=C(O)CCCOc1ccc(Cl)cc1Cl`, the activation was 3.34% (inactive).

With `CCOP(=O)(NC(C)C)Oc1ccc(SC)c(C)c1` (centres undefined), the activation was -4.79% (inactive) and -0.487% (inactive).

For the molecule `O=C(O)COc1nc(Cl)c(Cl)cc1Cl`, the activation is 1.93% (inactive).

A short description of another assay: qHTS assay for small molecule activators of the nuclear factor-kappa B (NF-kB) signaling pathway (AID 651749; active = well fitted activation curve with a large enough effect in the signal ratio; the % refers to the signal ratio; note: % of control where 0% means no effect). Particulars: NF-kB-bla ME-180 cells, beta-lactamase FRET ratio, 16 h; stronger effect = higher value. Summed up:
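Incubation lasted 16 hr at 37C in 5% CO2 after 23 nL compound addition to ME-180 NF-kB-bla cells. Activation appears as beta-lactamase-mediated FRET loss.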
Consider `CC(C)Oc1cccc(NC(=O)c2ccccc2C(F)(F)F)c1`, for which the activation is 1.81% (inactive).

As for `Clc1cnc(Oc2ccc(Oc3ncc(Cl)cc3Cl)cc2)c(Cl)c1`, the activation is 0.531% (inactive).

With `OCCCBr`, the activation is -0.539% (inactive).

On to `COc1nn(CSP(=S)(OC)OC)c(=O)s1`, for which the activation was -0.901% (inactive).

For `Nc1ccc(Cl)cc1N`, the activation was 0.983% (inactive) and -0.776% (inactive).

As for `C=CCC1=C(C)C(OC(=O)C2C(C=C(C)C)C2(C)C)CC1=O` (centres undefined), the activation was 0.983% (inactive) and 2.07% (inactive).

Turning to `CCCN(CCC)c1c([N+](=O)[O-])cc(S(N)(=O)=O)cc1[N+](=O)[O-]`, the activation was -2.96% (inactive).

Take `Cc1cc(O)ccc1Cl`: the activation was -0.28% (inactive).

As to `CS(=O)(=O)c1ccc(C(=O)C2C(=O)CCCC2=O)c([N+](=O)[O-])c1`, the activation was -0.467% (inactive).

For the molecule `CCO/N=C(\CC)C1=C(O)CC(c2c(C)cc(C)cc2C)CC1=O` (centres undefined), the activation is 0.436% (inactive).

Regarding `Nc1ccc([N+](=O)[O-])cc1`, the activation is -0.186% (inactive).

Take `CCCCCCCCCCCCCCCC[N+](C)(C)C`: the activation is 1.41% (inactive).

`O=[N+]([O-])c1cc([N+](=O)[O-])c2ccccc2c1`: the activation was -0.323% (inactive).

`O=C(Nc1ccccc1-c1ccc(Cl)cc1)c1cccnc1Cl`: the activation was 0.368% (inactive).

With `CCCCOC(=O)c1ccccc1C(=O)OCc1ccccc1`, the activation is -1.25% (inactive) and 0.0084% (inactive).

On to `c1cc2ccc3cccc4ccc(c1)c2c34`, for which the activation was -0.548% (inactive) and 0.897% (inactive).

Consider `CN(C)NC(=O)CCC(=O)O`, for which the activation is 0.502% (inactive) and -0.298% (inactive).

For `O=C(O)COc1ccccc1`, the activation is -0.0582% (inactive).

For the molecule `COC(C)(C)CCCC(C)C/C=C/C(C)=C/C(=O)OC(C)C` (centres undefined), the activation was -3.22% (inactive) and 0.402% (inactive).

In the case of `COCCOCCO`, the activation was -0.521% (inactive) and -1.09% (inactive).

Regarding `O=S(=O)(O)C(F)(F)C(F)(F)C(F)(F)C(F)(F)F`, the activation is -0.249% (inactive) and 0.21% (inactive).

For `O=[N+]([O-])c1c(Cl)c(Cl)cc(Cl)c1Cl`, the activation is -0.885% (inactive).

In the case of `CCCCC(CC)COC(=O)c1ccccc1C(=O)OCC(CC)CCCC` (centres undefined), the activation is 0.371% (inactive) and -1.46% (inactive).

`COc1ccc(C(c2ccc(OC)cc2)C(Cl)(Cl)Cl)cc1`: the activation is 1.06% (inactive) and 0.442% (inactive) and 3.56% (inactive).

As for `CCOP(=O)(NC(C)C)Oc1ccc(SC)c(C)c1` (centres undefined), the activation was -0.0757% (inactive) and -0.702% (inactive).

As to `O=C(O)COc1nc(Cl)c(Cl)cc1Cl`, the activation is 0.434% (inactive).

`O=C(O)c1cc(Oc2ccc(C(F)(F)F)cc2Cl)ccc1[N+](=O)[O-]`: the activation was -1.27% (inactive).

(Values after PubChem BioAssay (NCATS).)
